# Test results published in PubChem BioAssay (EPA / NIEHS).
# Inconclusive results are not listed. The source made the active and inactive calls. How the source made its calls: active means hit-call score of the fitted dose curve at least 0.9, where 1 is the maximum; inconclusive means response in the unintended direction; inactive means score below 0.9.
# Read-out: Cytochrome P450 2C19 (Homo sapiens) (UniProt P33261)
# Experiment: CLD_CYP2C19_24hr: CellzDirect (CLD) Gene Expression Assay for xenobiotic metabolism (CYP2C19) at 24 hours (AID 2283687)
# Protocol: CLD_24hr is a cell-based, multiplexed-readout assay that uses hepatocyte, a human liver primary cell, with measurements taken at 24 hours after chemical dosing in a 96-well plate.CLD_CYP2C19_24hr is one of 16 assay component(s) measured or calculated from the CLD_24hr assay. It is designed to make measurements of mRNA induction, a form of inducible reporter, as detected with chemiluminescence signals by Quantitative Nuclease Protection Assay (qNPA) technology.Data from the assay component CLD_CYP2C19_24hr was analyzed at the endpoint, CLD_CYP2C19_24hr, in the positive analysis fitting direction relative to DMSO as the negative control and baseline of activity. Using a type of inducible reporter, gain-of-signal activity can be used to understand changes in the reporter gene as they relate to the gene CYP2C19. Furthermore, this assay endpoint can be referred to as a primary readout. To generalize the intended target to other relatable targets, this assay endpoint is annotated to the cyp intended target family, where subfamily is xenobiotic metabolism.
# Human hepatocyte cultures were treated daily for two consecutive days with fresh dosing solutions containing appropriate concentrations of the 320 ToxCast chemicals (chemical identities were blinded to CellzDirect and other ToxCast collaborators), vehicle control (0.2% DMSO), and positive control inducers as summarized in Table 1. Due to the large number of treatment groups and chemicals examined, the ToxCast chemicals were divided into two groups (spanning two independent cultures of hepatocytes from separate donor preparations (Hu778: ToxCast plates 1 and 2; Hu776: ToxCast plates 3 and 4). Each preparation of human hepatocyte cultures was treated with respective vehicle control, medium only control, set of six positive controls/reference chemicals for the five hepatic receptor pathways, and a subset of eight of the ToxCast chemicals (indoxacarb, pyrithiobac-sodium, norflurazon, cyhalofop-butyl, methomyl, thiram, acetochlor, and propiconazole). These replicate data, coupled with internal replicates designed within the blinded ToxCast chemical library, provided additional data to evaluate interindividual differences between hepatocyte preparations and their potential impact on chemical profiles.Cell morphology and integrity were evaluated using phase-contrast microscopy as an indicator of hepatocyte cell health (Tyson & Green, 1987). Cultures for each treatment group (i.e., media, vehicle [0.2% DMSO], positive control inducers [multiple concentrations], and the ToxCast chemicals [multiple concentrations]) were observed and cell morphology was assessed relative to vehicle control cultures at each harvest time point (0, 6, 24, or 48 h). […] Images were evaluated at the conclusion of the study to assess changes in cell integrity and account for the effects of chemical exposure on uncharacteristic changes in concentration-dependent gene expression profiles. The results from these determinations of apparent cytotoxicity were annotated (yes/no) alongside the corresponding qNPA data for reference.At the conclusion of each treatment period, hepatocyte cultures (96-well) were washed with 1 volume of HBSS, lysed by addition of 25 ul ArrayPlate lysis buffer (HTG, Tucson, AZ), and 70 ul/well of Denaturation Oil, denatured by incubation at 95C for 10 min, and frozen at approximately -70C until analysis by nuclease protection assay (qNPA) (Roberts et al., 2007). For qNPA analysis, cell lysates were thawed at 50C for approximately 30 min, qNPA probes were added, and samples were incubated at 95C for 10 min to begin the detection process by denaturing the target RNA, dissociating the duplexes and secondary structure hybridization. At the conclusion of the hybridization period, S1 nuclease reagent was added to each sample to digest all nonprotected nucleotides at 50C for 60-90 min. […]
# Cytochrome P450 2C19 (Homo sapiens), sequence (P33261 whole entry, looked up): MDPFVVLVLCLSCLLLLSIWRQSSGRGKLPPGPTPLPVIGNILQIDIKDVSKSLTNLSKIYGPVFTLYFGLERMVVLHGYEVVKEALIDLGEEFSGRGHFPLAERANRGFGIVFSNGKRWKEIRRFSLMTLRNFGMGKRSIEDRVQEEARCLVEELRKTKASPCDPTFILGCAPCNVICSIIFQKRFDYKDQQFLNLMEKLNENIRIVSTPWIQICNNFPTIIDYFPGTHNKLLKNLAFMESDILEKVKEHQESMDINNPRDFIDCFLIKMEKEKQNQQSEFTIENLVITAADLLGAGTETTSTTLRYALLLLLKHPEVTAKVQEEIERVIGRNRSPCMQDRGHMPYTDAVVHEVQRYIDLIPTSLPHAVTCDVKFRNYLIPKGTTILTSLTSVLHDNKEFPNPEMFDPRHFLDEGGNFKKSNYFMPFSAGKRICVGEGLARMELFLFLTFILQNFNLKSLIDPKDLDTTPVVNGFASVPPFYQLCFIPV
row,Compound,outcome
1,CS(=O)(=O)c1cc(C(F)(F)F)ccc1C(=O)c1cnoc1C1CC1,inactive
2,CCCC(=NOCC)C1=C(O)CC(CC(C)SCC)CC1=O (stereo unspecified),inactive
3,COCC(=O)N(c1c(C)cccc1C)C(C)C(=O)OC (stereo unspecified),inactive
4,COc1cc(OC)nc(NC(=O)NS(=O)(=O)c2ncccc2OCC(F)(F)F)n1,inactive
5,CCNC(=O)NC(=O)C(C#N)=NOC,inactive
6,Nc1c(Cl)c(F)nc(OCC(=O)O)c1Cl,inactive
7,CN=C=S,inactive
8,CC(C)N1C(=O)c2ccccc2NS1(=O)=O,inactive
9,Nc1c(Cl)c(Cl)nc(C(=O)O)c1Cl,inactive
10,CCN(CC)C(=O)C(C)Oc1cccc2ccccc12 (stereo unspecified),inactive
11,CS(=O)(=O)c1ccc(C(=O)C2C(=O)CCCC2=O)c([N+](=O)[O-])c1,inactive
12,Cc1nc(N(C)C)nc(OC(=O)N(C)C)c1C,inactive
13,CC(C)(C)C(=O)C(Oc1ccc(Cl)cc1)n1cncn1 (stereo unspecified),inactive
14,CCCN(CC)CC1COC2(CCC(C(C)(C)C)CC2)O1 (stereo unspecified),inactive
15,COC(=O)NS(=O)(=O)c1ccc(N)cc1,inactive
16,CC(C)C1(C)N=C(c2ncccc2C(=O)O)NC1=O (stereo unspecified),inactive
17,C=CCOC(=O)C(C)(C)OC(=O)c1cc(-n2c(=O)cc(C(F)(F)F)n(C)c2=O)ccc1Cl,inactive
18,COP(=O)(OC)O/C(C)=C/C(=O)N(C)C,inactive

row,Compound,outcome
1,COc1cc(Cl)c(OC)cc1Cl,inactive
2,Clc1cccc(C(Cl)(Cl)Cl)n1,inactive
3,CSC(=O)c1c(C(F)F)nc(C(F)(F)F)c(C(=O)SC)c1CC(C)C,inactive
4,CNC(=O)N(C)c1nnc(C(C)(C)C)s1,inactive
5,CC(C)Oc1cccc(NC(=O)c2ccccc2C(F)(F)F)c1,inactive
6,O=C(O)c1c(Cl)ccc2cc(Cl)cnc12,inactive
7,N#CN=C1SCCN1Cc1ccc(Cl)nc1,inactive
8,CC1(C)CON(Cc2ccccc2Cl)C1=O,inactive
9,C=C(C)CN(CC)c1c([N+](=O)[O-])cc(C(F)(F)F)cc1[N+](=O)[O-],inactive
10,CCCCOCN(C(=O)CCl)c1c(CC)cccc1CC,inactive
11,O=P(O)(O)CCCl,inactive
12,O=c1n(Cl)c(=O)n(Cl)c(=O)n1Cl,inactive
13,Cc1cnc(C2=NC(C)(C(C)C)C(=O)N2)c(C(=O)O)c1 (stereo unspecified),inactive
14,CCSC(=O)N1CCCCCC1,inactive
15,O=C1C2CC=CCC2C(=O)N1SC(Cl)(Cl)Cl (stereo unspecified),inactive
16,CC1(C)C(C=C(Cl)Cl)C1C(=O)OC(C#N)c1cccc(Oc2ccccc2)c1 (stereo unspecified),inactive
17,CC(C)=CC1C(C(=O)OCc2coc(Cc3ccccc3)c2)C1(C)C (stereo unspecified),inactive
18,Cc1c(COC(=O)[C@@H]2[C@H](/C=C(\Cl)C(F)(F)F)C2(C)C)cccc1-c1ccccc1,inactive
